PubChem BioAssay (NCATS)
Where “and” joins values, the source holds several entries; their conditions need not be identical. Equal entries are not always repeated. Inconclusive results are not listed. Calls of active or inactive are those of the source. Calls come from the whole dose curve; as a rule, active = well fitted curve in the direction sought with a large enough effect; inconclusive = small, poorly fitted or top-dose-only effect, or another doubt; inactive = no such curve, though single readings can be large; an effect the other way counts as inactive or inconclusive.

Columns and labels:
CRL-7250 = normal cell line; test: Cytotoxic Profiling of Annotated Libraries Using Quantitative High-Throughput Screening (AID 1296008); conditions: Five cell lines viability, CellTiter-Glo ATP luminescence, 48-72 h; max response: stronger effect = lower value; note: nearly all actives have a fitted effect of over 60% in size
In short: (§1)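 Cells exposed to compounds for 48 or 72 hr at 37 degrees Celsius. Viability read as ATP-coupled luminescence with CellTiter-Glo after 10 min at room temperature.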

HEK293 = test: as above; conditions: Five cell lines viability, CellTiter-Glo ATP luminescence, 48-72 h; max response: stronger effect = lower value
In short: as §1

HaCat [1] = test: as above; conditions: Five cell lines viability, CellTiter-Glo ATP luminescence, 48-72 h; max response: stronger effect = lower value
In short: as §1

KB-3-1 = test: as above; conditions: Five cell lines viability, CellTiter-Glo ATP luminescence, 48-72 h; max response: stronger effect = lower value
In short: as §1

NIH3T3 = test: as above; conditions: Five cell lines viability, CellTiter-Glo ATP luminescence, 48-72 h; max response: stronger effect = lower value
In short: as §1

MCC-13 = test: qHTS assay to identify novel small-molecules to repurpose for Merkel cell carcinoma treatment (AID 1296009); conditions: MCC and control cell lines, CellTiter-Glo viability, 72 h; series mostly up to 46 µM; note: nearly all actives have a fitted effect of over 60% in size
In short: (§2)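 CellTiter-Glo luminescence after 72 hr compound exposure at 37 degree celsius gave cell viability. Libraries NPC and MIPE were run as 8- and 11-point dose responses; RLUs normalized to DMSO (negative) and no-cell (cytotoxicity) controls.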

MKL-1 = test: as above; conditions: MCC and control cell lines, CellTiter-Glo viability, 72 h; series mostly up to 46 µM
In short: as §2

MKL-2 = test: as above; conditions: MCC and control cell lines, CellTiter-Glo viability, 72 h; series mostly up to 46 µM
In short: as §2

UISO = test: as above; conditions: MCC and control cell lines, CellTiter-Glo viability, 72 h; series mostly up to 46 µM
In short: as §2

WaGa = test: as above; conditions: MCC and control cell lines, CellTiter-Glo viability, 72 h; series mostly up to 46 µM
In short: as §2

CASKI = test: Primary qHTS to identify gynecologic anti-cancer compounds using libraries of approved drugs and bioactive compounds (AID 1345084); conditions: Gynecologic cancer cell panel viability, ATPlite luminescence, 48 h; series mostly up to 57.5 µM; note: nearly all actives have a fitted effect of over 55% in size
In short: (§3)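 Cells, 1,000 per well, were allowed to settle for 16 h at 37 C before compound addition. Five concentrations were tested for 48 h, and viability was read by ATPlite luminescence after 15 min at room temperature.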

HeLa = test: as above; conditions: Gynecologic cancer cell panel viability, ATPlite luminescence, 48 h; series mostly up to 57.5 µM
In short: as §3

C33A = test: as above; conditions: Gynecologic cancer cell panel viability, ATPlite luminescence, 48 h; series mostly up to 57.5 µM
In short: as §3

Hek293T [2] = test: as above; conditions: Gynecologic cancer cell panel viability, ATPlite luminescence, 48 h, control line for the selectivity index; series mostly up to 57.5 µM
In short: as §3

MCC-26 = test: qHTS assay to identify novel small-molecules to repurpose for Merkel cell carcinoma treatment (AID 1296009); conditions: MCC and control cell lines, CellTiter-Glo viability, 72 h; series mostly up to 46 µM; note: nearly all actives have a fitted effect of over 60% in size
In short: as §2

Es-2 = test: Primary qHTS to identify gynecologic anti-cancer compounds using libraries of approved drugs and bioactive compounds (AID 1345084); conditions: Gynecologic cancer cell panel viability, ATPlite luminescence, 48 h; series mostly up to 57.5 µM; note: nearly all actives have a fitted effect of over 55% in size
In short: as §3

CAOV3 = test: as above; conditions: Gynecologic cancer cell panel viability, ATPlite luminescence, 48 h; series mostly up to 57.5 µM
In short: as §3

HEK293T [3] = test: qHTS assay to identify novel small-molecules to repurpose for Merkel cell carcinoma treatment (AID 1296009); conditions: MCC and control cell lines, CellTiter-Glo viability, 72 h; at 44.8 µM (top of the series) unless noted; note: nearly all actives have a fitted effect of over 60% in size
In short: as §2

HACAT [4] = test: as above; conditions: MCC and control cell lines, CellTiter-Glo viability, 72 h; series mostly up to 44.8 µM
In short: as §2
% is set by controls: 0 for no effect and ±100 for the full control effect; potency is the fitted concentration of half-maximal effect.

COc1cc(Nc2ncc(F)c(Nc3ccc4c(n3)N(COP(=O)(O)O)C(=O)C(C)(C)O4)n2)cc(OC)c1OC
inactive: Potency (MCC-13) | Potency (MKL-1) | Potency (MKL-2) | Potency (UISO) | Potency (WaGa)
active: Potency (CRL-7250) 1.48 µM and 3.66 µM | Potency (HEK293) 3.72 µM and 7.31 µM | Potency (HaCat [1]) 4.69 µM and 4.61 µM | Potency (KB-3-1) 4.11 µM | Potency (NIH3T3) 2.06 µM | Potency (CASKI) 17.8 µM | Potency (HeLa) 3.55 µM

Nc1nccc(Oc2ccc(NC(=O)c3c[nH]cc(-c4ccc(F)cc4)c3=O)cc2F)c1Cl
inactive: max response (HaCat [1]) -25.3% | Potency (MCC-13) | Potency (C33A) | Potency (CASKI) | Potency (HeLa) | Potency (Hek293T [2])
active: Potency (CRL-7250) 18.7 µM | Potency (HEK293) 11.8 µM and 13 µM | Potency (KB-3-1) 23.5 µM and 18.4 µM | Potency (NIH3T3) 16.6 µM | Potency (MKL-1) 5.26 µM | Potency (MKL-2) 14.8 µM | Potency (UISO) 14.8 µM | Potency (WaGa) 2.35 µM

C=CC(=O)Nc1cccc(Oc2nc(Nc3ccc(N4CCN(C)CC4)cc3)ncc2Cl)c1
inactive: Potency (Es-2)
active: Potency (CRL-7250) 4.18 µM and 920 nM | Potency (HEK293) 5.26 µM and 9.2 µM | Potency (HaCat [1]) 1.18 µM and 2.31 µM | Potency (KB-3-1) 2.96 µM and 5.8 µM | Potency (NIH3T3) 3.72 µM and 6.51 µM | Potency (MCC-13) 7.43 µM | Potency (MCC-26) 11.8 µM | Potency (MKL-1) 3.32 µM | Potency (MKL-2) 8.33 µM | Potency (CASKI) 10 µM | Potency (HeLa) 7.94 µM

CCOc1cc2ncc(C#N)c(Nc3ccc(F)c(Cl)c3)c2cc1NC(=O)C=CCN(C)C
active: Potency (CRL-7250) 0.105 µM | Potency (HEK293) 1.87 µM | Potency (HaCat [1]) 0.0166 µM | Potency (KB-3-1) 5.9 µM | Potency (NIH3T3) 1.48 µM | Potency (MCC-13) 23.5 µM | Potency (MCC-26) 14.8 µM | Potency (MKL-1) 14.8 µM | Potency (MKL-2) 14.8 µM | Potency (UISO) 2.64 µM | Potency (WaGa) 9.35 µM

COc1ccc(-c2cc3c(C)nc(N)nc3n(C3CCC(OCCO)CC3)c2=O)cn1 (configuration not stated)
active: Potency (CRL-7250) 23.5 nM and 231 nM | Potency (HEK293) 66.2 nM and 411 nM | Potency (HaCat [1]) 52.6 nM and 2.31 µM | Potency (KB-3-1) 105 nM and 517 nM | Potency (NIH3T3) 1.3 µM | Potency (MCC-13) 1.87 µM | Potency (MCC-26) 1.32 µM | Potency (MKL-1) 4.18 µM | Potency (MKL-2) 0.166 µM | Potency (UISO) 0.166 µM | Potency (WaGa) 2.09 µM | Potency (CAOV3) 1 µM | Potency (CASKI) 1.41 µM | Potency (Es-2) 2.51 µM | Potency (HeLa) 7.94 µM | Potency (Hek293T [2]) 1.41 µM

CC(=O)SC[C@@H](C)C(=O)N1CCC[C@H]1C(=O)N[C@@H](Cc1ccccc1)C(=O)O
inactive: max response (CRL-7250) 1.31% | outcome (HEK293) | max response (HaCat [1]) 1.63% | max response (KB-3-1) 2.35% | max response (NIH3T3) 0.0761% | outcome (HEK293T [3]) | Potency (MCC-13) | Potency (MCC-26) | Potency (MKL-1) | Potency (MKL-2) | Potency (UISO) | Potency (WaGa) | Potency (C33A) | Potency (CAOV3) | Potency (CASKI) | Potency (Es-2) | Potency (HeLa) | Potency (Hek293T [2])

COc1ccc(CC2SC(=O)NC2=O)cc1C(=O)NCc1ccc(C(F)(F)F)cc1 (configuration not stated)
active: Potency (CRL-7250) 11.8 µM
inactive: max response (HEK293) -1.55% | outcome (HaCat [1]) | max response (KB-3-1) -9.05% | max response (NIH3T3) 2.55% | Potency (HACAT [4]) | Potency (MCC-13) | Potency (MCC-26) | Potency (MKL-1) | Potency (MKL-2) | Potency (UISO) | Potency (WaGa)

CC(C)c1ccc(Cn2ccc3c4c(N)nc(NC5CC5)nc4ccc32)cc1
active: Potency (CRL-7250) 3.32 µM | Potency (HEK293) 1.18 µM | Potency (HaCat [1]) 37.2 µM | Potency (KB-3-1) 1.32 µM | Potency (NIH3T3) 4.69 µM | Potency (MCC-13) 1.05 µM | Potency (MCC-26) 16.6 µM | Potency (MKL-1) 14.8 µM | Potency (MKL-2) 4.18 µM | Potency (UISO) 14.8 µM | Potency (WaGa) 9.35 µM

CC(C)(C)OC(=O)Nc1ccc(-c2cc(C(=O)NCCCCCCC(=O)NO)no2)cc1
active: Potency (CRL-7250) 16.6 µM | Potency (HEK293) 7.43 µM | Potency (HaCat [1]) 20.9 µM | Potency (KB-3-1) 8.33 µM | Potency (NIH3T3) 14.8 µM | Potency (MCC-13) 11.8 µM | Potency (MCC-26) 18.7 µM | Potency (MKL-2) 2.96 µM | Potency (UISO) 10.5 µM | Potency (WaGa) 3.32 µM

Cn1cc(-c2ccncc2)c(-c2ccc(OCc3ccc4ccccc4n3)cc2)n1
active: Potency (CRL-7250) 2.64 µM | Potency (HEK293) 3.72 µM and 20.6 µM
inactive: max response (HaCat [1]) -14.9% | outcome (HaCat [1]) | max response (NIH3T3) -27.9% and -28% | Potency (HACAT [4]) | Potency (MCC-13) | Potency (CAOV3) | Potency (CASKI) | Potency (Es-2) | Potency (HeLa) | Potency (Hek293T [2])

Nc1cc(C(F)(F)F)c(-c2cc(N3CCOCC3)nc(N3CCOCC3)n2)cn1
inactive: Potency (MKL-2)
active: Potency (CRL-7250) 2.06 µM | Potency (HEK293) 935 nM and 2.31 µM | Potency (HaCat [1]) 1.18 µM and 1.64 µM | Potency (KB-3-1) 743 nM and 1.46 µM | Potency (NIH3T3) 1.05 µM and 2.59 µM | Potency (MCC-13) 2.96 µM | Potency (MKL-1) 1.66 µM | Potency (UISO) 1.66 µM | Potency (C33A) 15.8 µM | Potency (CASKI) 3.55 µM | Potency (Es-2) 6.31 µM | Potency (HeLa) 3.98 µM | Potency (Hek293T [2]) 3.16 µM
